This passage reports growth results from PubChem BioAssay (NCI).

Molecules are shown by their SMILES. “And” between values parts separate entries of the source, which are not always exact repeats. Equal entries are not always repeated. The panel holds about 83,000 compounds, 20% with a hit somewhere; the sample as a whole holds those more often.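 Activity criterion: percent growth below 10, measured after cells in 96-well plates were exposed to a single compound concentration for 48 hours.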 The source made the active and inactive calls.

One assay relates to HCC-2998 colon. Briefly: NCI-60 one-dose screen, 48 h (100 = growth as untreated, 0 = no growth, -100 = all killed).
Another assay has as its system KM12 colon. The assay is described as above.

`Cc1ccc(C(=O)OC(C(=O)O)C(OC(=O)c2ccc(C)cc2)C(=O)O)cc1` (configuration not stated) (tested in a mixture with another compound): the growth is 73% (inactive) in the assay on HCC-2998 colon (10 µM unless noted) and 58.9% (inactive) with KM12 colon (10 µM unless noted).

For the compound `CC[C@](O)(C(=O)O)c1cc2n(c(=O)c1CO)Cc1cc3ccccc3nc1-2`, the growth in the assay on HCC-2998 colon (10 µM unless noted) is -61.6% (active); with KM12 colon (10 µM unless noted), -29.9% (active).

As to `CCOC(=O)C(NC(=O)C(Cc1ccc(N(CCCl)CCCl)cc1)NC(C)=O)C(C)C` (configuration not stated), the growth in the assay on HCC-2998 colon (10 µM unless noted) was 73.2% (inactive); in the assay with KM12 colon (10 µM unless noted), 94.8% (inactive).

For `Cc1c(N)nc([C@H](CC(N)=O)NC[C@H](N)C(N)=O)nc1C(=O)N[C@H](C(=O)N[C@H](C)[C@@H](O)[C@H](C)C(=O)N[C@H](C(=O)NCCc1nc(-c2nc(C(=O)NCCC[S+](C)C)cs2)cs1)[C@@H](C)O)C(OC1OC(CO)C(O)C(O)C1OC1OC(CO)C(O)C(OC(N)=O)C1O)c1cnc[nH]1` (some centres not stated), the growth was 5.84% [2.5 µM] (active) in the assay with HCC-2998 colon (10 µM unless noted) and 80.9% [2.5 µM] (inactive) in the assay with KM12 colon (10 µM unless noted).

On to `CC[C@@]1(O)C[C@H](OC2CC(N(C)C)C(O)C(C)O2)c2c(O)c3c(c(O)c2[C@H]1OC1CC(N(C)C)C(O)C(C)O1)C(=O)c1cccc(O)c1C3=O` (some centres not stated), for which the results for the growth with HCC-2998 colon (10 µM unless noted) and with KM12 colon (10 µM unless noted) were -83.6% (active) and -50.3% (active), respectively.

With `CC[C@@]1(O)C(=O)OCc2c1cc1n(c2=O)Cc2cc3ccccc3nc2-1`, the growth was -73.8% (active) in the assay on HCC-2998 colon (10 µM unless noted) and -42.1% (active) in the assay with KM12 colon (10 µM unless noted).

Regarding `Oc1cccc2cccnc12`, the growth was 100% (inactive) and 103% (inactive) and 123% (inactive) in the assay on HCC-2998 colon (10 µM unless noted); 102% (inactive) and 106% (inactive) and 103% (inactive) in the assay with KM12 colon (10 µM unless noted).

With `CC[C@@]1(O)C[C@H](OC2CC(N(C)C)C(OC3CC(O)C(OC4CCC(=O)C(C)O4)C(C)O3)C(C)O2)c2c(cc3c(c2O)C(=O)c2c(O)ccc(O)c2C3=O)[C@H]1C(=O)OC` (some centres not stated), the growth in the assay with HCC-2998 colon (10 µM unless noted) is -77.5% (active); in the assay with KM12 colon (10 µM unless noted), -14.9% (active).

With `S=C(SSC(=S)N1CCCCC1)N1CCCCC1`, the growth in the assay on HCC-2998 colon (10 µM) was 109% (inactive); in the assay on HCC-2998 colon (100 µM), 22.3% (inactive); with KM12 colon (10 µM) it was 102% (inactive); in the assay on KM12 colon (100 µM), -18.5% (active).

With `CO[C@H](/C(C)=C/C=C/C(C)=C/c1coc(C)n1)[C@H](C)[C@H]1C[C@@H](O)[C@@]2(C)O[C@H]2/C=C/[C@@H](C)[C@@H]2C[C@@H](CC(=O)O2)C[C@H]2O[C@@H]2C(=O)O1`, the figures for the growth in the assay with HCC-2998 colon (10 µM unless noted) and in the assay on KM12 colon (10 µM unless noted) were -25.4% (active) and -17.9% (active), respectively.

`CC1=C2C(=O)[C@H]3[C@@H](CC=C4C[C@@H](O)CC[C@@]43C)[C@@H]2CC[C@]12O[C@@H]1C[C@H](C)CN[C@H]1[C@H]2C`: the growth in the assay on HCC-2998 colon (10 µM unless noted) was 141% (inactive); with KM12 colon (10 µM unless noted), 112% (inactive).

Turning to `COc1ccccc1/C=C(/C)[N+](=O)[O-]`, the growth is 103% (inactive) and 99% (inactive) with HCC-2998 colon (10 µM unless noted); 70% (inactive) and 99.8% (inactive) in the assay with KM12 colon (10 µM unless noted).

Consider `CC[n+]1c(-c2ccccc2)c2cc(N)ccc2c2ccc(N)cc21`, for which the growth in the assay with HCC-2998 colon (10 µM unless noted) is 6.95% (active); in the assay with KM12 colon (10 µM unless noted), 7.69% (active).

As for `CCC(=O)OC1CCn2c1nc1c2C(=O)C(C)=C(N2CC2)C1=O` (configuration not stated), the growth was -52.9% (active) with HCC-2998 colon (10 µM unless noted) and -35.1% (active) with KM12 colon (10 µM unless noted).

As for `C[C@]12CC[C@H](O)CC1=CC[C@@H]1[C@@H]2CC[C@]2(C)C(=O)CC[C@@H]12`, the growth was 90.7% (inactive) in the assay with HCC-2998 colon (10 µM unless noted) and 97.1% (inactive) in the assay on KM12 colon (10 µM unless noted).

`NCCc1ccc(OCc2ccccc2)c(OCc2ccccc2)c1`: the growth was 34.6% (inactive) with HCC-2998 colon (10 µM unless noted) and 80.7% (inactive) with KM12 colon (10 µM unless noted).

On to `Cc1cc(N=Nc2ccccc2C)ccc1N`, for which the growth with KM12 colon (10 µM unless noted) was 78.2% (inactive).

Turning to `CC(=O)O[C@H]1C[C@@H]2OC3C=C(C)CCC3(C)[C@@]1(C)[C@@]21CO1` (some centres not stated), the growth is -27.6% (active) and -20.3% (active) in the assay with HCC-2998 colon (10 µM unless noted); -21.9% (active) and -43% (active) in the assay with KM12 colon (10 µM unless noted).

Consider `Oc1cc[c]([Hg][Cl])cc1`, for which the growth with HCC-2998 colon (10 µM unless noted) was 114% (inactive); in the assay with KM12 colon (10 µM unless noted), 97.4% (inactive).

Turning to `CCC1(O)CC(OC2CC(N(C)C)C(OC3CC4OC5CC(=O)C(C)OC5OC4C(C)O3)C(C)O2)c2c(cc3c(c2O)C(=O)c2c(O)ccc(O)c2C3=O)C1C(=O)OC` (configuration not stated), the growth with HCC-2998 colon (10 µM unless noted) was -89.9% (active); in the assay with KM12 colon (10 µM unless noted) it was -55.3% (active).

With `COc1cccc2c1cc([N+](=O)[O-])c1c(C(=O)O)cc3c(c12)OCO3`, the growth was 47.7% (inactive) and -1.44% (active) with HCC-2998 colon (10 µM unless noted); 84.6% (inactive) and 99.1% (inactive) in the assay on KM12 colon (10 µM unless noted).

In the case of `COC1=C(C)C(=O)C2=C(C1=O)C(CO)N1C(C#N)C3CC4C(C1C2N1CCOC41)N3C` (configuration not stated), the growth in the assay with HCC-2998 colon (10 µM unless noted) was -87.3% (active); in the assay on KM12 colon (10 µM unless noted) it was -60.8% (active).

Regarding `COC1CC(CC2CCC(C)C(C(C)C(=O)O)O2)OC2(OC(C)(C3CCC(C)(C4OC(C5OC(O)(CO)C(C)CC5C)CC4C)O3)CC2C)C1C` (configuration not stated), the growth is -10% (active) in the assay on HCC-2998 colon (10 µM unless noted) and -33.4% (active) in the assay with KM12 colon (10 µM unless noted).
